Test results taken from PubChem BioAssay (NCATS).
Several values for one entry are separate records, joined by “and”; a condition that tells them apart may be missing. Equal entries are not always repeated. Records with an inconclusive call do not appear. Where a structure was tested more than once in an assay, its records may differ in their call. Activity calls are given as the source filed them. Unless noted, the call rests on the fitted dose curve; in most records, active means well fitted curve in either direction with a large enough effect (not every such curve was filed as active); inconclusive means small, poorly fitted or top-dose-only effect, or another doubt; inactive means flat fitted curve, though single readings scatter.

How the values were obtained:
[1] = target: Lysosomal acid glucosylceramidase (Homo sapiens) (UniProt P04062); assay: Glucocerebrosidase-p2 (AID 348; in the data active means potency below about 10 µM; further: potency means the concentration at half of the fitted maximal effect); details: purified GBA, blue fluorogenic substrate, 40 min
Procedure, shortened: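 Normal human glucocerebrosidase (0.2 nM) with blue fluorogenic substrate (80 uM final) in citrate/phosphate pH 5.9 with 10mM sodium taurocholate, 0.01% tween-20; 40 min RT, NaOH/glycine stop; fluorescence Ex 365/Em 440; AC50 from a titration from 0.6 nM upwards.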

[2] = AP1 Signaling Pathway (AID 357); further: on the % scale 0 is the no-effect control and ±100 the full control effect
Procedure, shortened: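 AP-1-bla ME-180 cells with beta-lactamase reporter under AP-1 response element, stimulated with EC50 EGF; compounds titrated, 5 hours at 37 degrees Celsius. CCF4 read at 460/530 nm ratio; positive and negative modulators judged by AC50.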

[3] = Cell Viability - BJ (AID 421; calls by dose curve;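 further: potency means the concentration at half of the fitted maximal effect; cells exposed to compound for 40 hours at 37 °C before readout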); details: BJ fibroblast viability, qHTS
Procedure, shortened: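 Quantitative HTS: ATP depletion in BJ cells after 40 hr compound exposure in complete culture medium, detected with CellTiter-Glo; AC50 from standard Hill fits.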

[4] = Cell Viability - Hek293 (AID 427;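 active means compounds whose dose-response curve shows a full or clear partial loss of cell viability, called from curve shape rather than a numeric limit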;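 further: potency means the concentration at half of the fitted maximal effect; cells exposed to compound for 40 hours at 37 °C before reading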); details: qHTS
Procedure, shortened: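 AC50 values derive from Hill-modelled concentration-response of ATP-based luminescence, normalized between DMSO-only and 100 uM tamoxifen controls. Cells were exposed in complete culture medium for 40 hr at 37 °C before detection.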

[5] = Cell Viability - HepG2 (AID 433; calls by dose curve;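 further: potency means the concentration at half of the fitted maximal effect; potency for ATP loss meaning cytotoxicity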); details: qHTS
Procedure, shortened: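 ATP luminescence (CellTiter-Glo) after 40 h compound exposure, 37 °C, HepG2, 1500 cells/well, complete medium. Normalized: DMSO = basal, 100 uM tamoxifen = 100% inhibition. AC50 via standard Hill equation.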

[6] = Cell Viability - MRC5 (AID 434; calls by dose curve;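 further: potency means the concentration at half of the fitted maximal effect; potency reflects cytotoxicity seen as loss of intracellular ATP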); details: MRC5 lung fibroblast viability, qHTS
Procedure, shortened: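 Decrease in intracellular ATP, quantified by luciferase light output, reflects compound toxicity toward MRC5 cells exposed for 40 hr in complete culture medium. Concentration-response curves, scaled between DMSO and 100 uM tamoxifen, gave AC50 values.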

[7] = Cell Viability - SK-N-SH (AID 435; calls by dose curve; further: potency means the concentration at half of the fitted maximal effect); details: SK-N-SH neuroblastoma cell viability qHTS
Procedure, shortened: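 CellTiter-Glo ATP luminescence, 20 min RT read; cells pre-plated 5 hr, compound 40 hr at 37 °C, 1500 cells/well, complete medium. Normalized DMSO = 0, 100 uM tamoxifen = 100% inhibition; Hill-fit AC50.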

[8] = NFAT Signaling Pathway (AID 444); details: Jurkat NFAT-bla M1, carbachol, beta-lactamase ratio, 5 h;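 further: carbachol stimulus at about its EC50 of 1 µM final; on the % scale 0 is the no-effect control and ±100 the full control effect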
Procedure, shortened: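 Jurkat cells carrying an NFAT-driven β-lactamase reporter and co-transfected muscarinic M1 receptor were treated with compound plus carbachol (1 uM final, an EC50 level) for 5 h at 37 °C. CCF4 loading followed for 1 h at RT; 460/530 nm ratio gave %activity.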

[9] = Stat Signaling Pathway (AID 446); details: ME-180 (cervical carcinoma) SIE beta-lactamase reporter, IL-6 stimulated, 5 h; at 38 µM (top of the series) unless noted;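 further: ME-180 cervical cancer cells given 40 pM IL-6 alongside compound; SIE-controlled beta-lactamase reporter measured as 460/530 nm FRET emission ratio; on the % scale 0 is the no-effect control and ±100 the full control effect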
Procedure, shortened: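 Overnight-plated ME-180 cells bearing a STAT Inducible Element beta-lactamase reporter; 5 h co-exposure to compound and 40 pM IL-6; values normalized to 300 pM IL-6 and 125 nM JAK inhibitor controls.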

[10] = target: Glucocorticoid receptor (Homo sapiens) (UniProt P04150); assay: GR-GFP Redistribution (AID 450;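 active means compounds whose dose series gives a full or clear partial fitted curve of increased nuclear translocation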; further: potency means the concentration at half of the fitted maximal effect); details: U2OS GR-GFP nuclear translocation, laser cytometry, 2 h
[11] = target: Glucocorticoid receptor (Homo sapiens) (UniProt P04150); assay: GR-EFC Redistribution (AID 451; calls by dose curve; further: potency means the concentration at half of the fitted maximal effect); details: CHO-K1 GR-EFC translocation, beta-gal luminescence, 2 h
Procedure, shortened: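 CHO-K1 cells stably expressing nuclear-localized β-gal enzyme acceptor and GR fused C-terminally to the enzyme donor fragment; ligand-driven nuclear translocation restores β-gal by complementation. Compounds titrated up to 46 uM final, 2 h at 37 °C; luminescence read.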

[12] = target: Mitogen-activated protein kinase 10 (Mus musculus) (UniProt Q61831); assay: JNK3 AlphaScreen Assay (AID 530);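 further: kinase came from lysate of stimulated human HepG2 cells; signal reports phosphorylation of biotinylated GST-cJun 1-79 at Ser73 with 10 µM ATP; on the % scale 0 is the no-effect control and ±100 the full control effect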
Procedure, shortened: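 Phosphorylation of biotinylated GST-cJun(1-79) at Ser73 is measured by AlphaScreen proximity luminescence. Enzyme is JNK3 in HepG2 lysates activated with interleukin-1beta and tumor necrosis factor alpha; ATP is 10 uM final.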

[13] = Cell Viability - N2a (AID 540; active means well fitted cell-killing curve with a large enough effect;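 further: plate controls were DMSO alone for no effect and tamoxifen control for full effect; nearly all actives have a fitted effect of over 45% in size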); details: N2a mouse neuroblastoma cell viability; activity change, negative = cytotoxicity: at 92.2 µM (top of the series)
Procedure, shortened: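 Cytotoxicity was scored as loss of cellular ATP in N2a cells, a mouse neuroblastoma line. Compounds are applied in a qHTS concentration series for 40 hr at 37 °C.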

[14] = Cell Viability - NIH 3T3 (AID 541; active means well fitted cell-killing curve with a large enough effect;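 further: plate controls were DMSO alone for no effect and tamoxifen positive control for full effect; nearly all actives have a fitted effect of over 25% in size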); details: NIH 3T3 cell viability, qHTS
Procedure, shortened: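 Cells seeded at 1000/well, rested 5 hr at 37 °C, then dosed and incubated 40 hr at 37 °C. CellTiter-Glo added, 20 min room temperature, luminescence read. AC50 by Hill fit.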

[15] = Cell Viability - H-4-II-E (AID 543; active means well fitted cell-killing curve with a large enough effect; further: on the % scale 0 is the no-effect control and ±100 the full control effect; nearly all actives have a fitted effect of over 35% in size)
Procedure, shortened: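 Cells seeded at 1500 per well and rested 5 hr; compounds added; 40 hr incubation at 37 °C; CellTiter-Glo added, 20 min at room temperature; luminescence read. Hill-equation fits gave AC50.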

[16] = Cell Viability - SH-SY5Y (AID 544; active means well fitted cell-killing curve with a large enough effect; further: nearly all actives have a fitted effect of over 55% in size; further: potency means the concentration at half of the fitted maximal effect)
Procedure, shortened: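 Cells were plated at 1500 per well and allowed 5 hr at 37 °C. Compounds were added across a concentration range and incubated 40 hr at 37 °C. CellTiter-Glo was added for 20 min at room temperature before luminescence reading.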

[17] = Cell Viability - Renal Proximal Tubule (AID 545; active means well fitted cell-killing curve with a large enough effect;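 further: 0% = DMSO only and -100% = 100 µM tamoxifen; nearly all actives have a fitted effect of over 40% in size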); details: renal proximal tubule cells viability; activity change, negative = cytotoxicity: at 91.7 µM (top of the series)
Procedure, shortened: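 Rat kidney proximal tubule cells, freshly isolated; 1000 cells/well, 5 hr settle, compound 40 hr 37 °C. CellTiter-Glo 20 min RT, luminescence read. AC50 by standard Hill fit.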

[18] = Cell Viability - Mesenchymal (AID 546; active means well fitted cell-killing curve with a large enough effect;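 further: cells exposed to compound for 40 hours before reading; 0% = DMSO only and -100% = 100 µM tamoxifen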)
Procedure, shortened: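 In this qHTS cytotoxicity format, glomerulus-derived human mesenchymal kidney cells received compound for 40 hr, then luciferase-based ATP quantitation. Concentration-response data were fitted with the Hill equation.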

[19] = Cell Viability - Jurkat (AID 426;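 active means dose-dependent loss of cell ATP signal giving a full or clear fitted curve, ranked by lower potency value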;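 further: potency means the concentration at half of the fitted maximal effect; cells exposed to compound for 40 hours at 37 °C before ATP read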); details: qHTS
Procedure, shortened: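 Cells of the human T-cell leukemia line Jurkat (E6-1) are seeded at 5000 per well, treated with compound across a concentration range for 40 hours at 37 °C, then lysed with CellTiter-Glo; luminescence reports ATP.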

[20] = target: Cytochrome P450 1A2 (Homo sapiens) (UniProt P05177); assay: p450-cyp1a2 (AID 410; calls by dose curve;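 further: -100% = full effect of reference inhibitor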)
Procedure, shortened: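 O-Demethylation of luciferin 6' methyl ether by human CYP1A2 is monitored as luciferase luminescence. Substrate sits at Km (100uM); enzyme is 20nM. Values are scaled to 57 uM furafylline as maximal inhibition.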

[21] = at 38 µM (top of the series) unless noted

Sequence of Glucocorticoid receptor (Homo sapiens) (P04150 whole entry, looked up, the tested form may be a part): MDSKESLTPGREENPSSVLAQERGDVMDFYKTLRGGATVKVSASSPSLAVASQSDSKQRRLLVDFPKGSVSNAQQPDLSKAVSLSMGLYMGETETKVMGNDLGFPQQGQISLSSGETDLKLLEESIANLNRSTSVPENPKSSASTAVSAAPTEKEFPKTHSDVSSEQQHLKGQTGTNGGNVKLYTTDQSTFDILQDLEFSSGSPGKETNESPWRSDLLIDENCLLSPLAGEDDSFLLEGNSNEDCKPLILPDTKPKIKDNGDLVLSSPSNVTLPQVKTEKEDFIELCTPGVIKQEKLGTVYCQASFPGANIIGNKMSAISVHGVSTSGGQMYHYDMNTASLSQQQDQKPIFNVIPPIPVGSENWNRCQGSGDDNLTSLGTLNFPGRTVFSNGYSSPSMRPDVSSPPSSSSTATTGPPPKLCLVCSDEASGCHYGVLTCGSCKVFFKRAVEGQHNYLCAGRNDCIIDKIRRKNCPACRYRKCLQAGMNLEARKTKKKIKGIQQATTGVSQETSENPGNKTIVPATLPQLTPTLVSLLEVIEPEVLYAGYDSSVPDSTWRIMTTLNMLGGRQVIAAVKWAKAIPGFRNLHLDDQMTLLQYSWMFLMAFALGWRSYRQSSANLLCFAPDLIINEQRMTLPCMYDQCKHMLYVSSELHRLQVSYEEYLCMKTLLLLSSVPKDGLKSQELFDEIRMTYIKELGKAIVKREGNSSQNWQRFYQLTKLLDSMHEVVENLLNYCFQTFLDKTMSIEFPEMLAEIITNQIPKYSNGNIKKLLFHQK
Sequence of Cytochrome P450 1A2 (Homo sapiens) (P05177 whole entry, looked up): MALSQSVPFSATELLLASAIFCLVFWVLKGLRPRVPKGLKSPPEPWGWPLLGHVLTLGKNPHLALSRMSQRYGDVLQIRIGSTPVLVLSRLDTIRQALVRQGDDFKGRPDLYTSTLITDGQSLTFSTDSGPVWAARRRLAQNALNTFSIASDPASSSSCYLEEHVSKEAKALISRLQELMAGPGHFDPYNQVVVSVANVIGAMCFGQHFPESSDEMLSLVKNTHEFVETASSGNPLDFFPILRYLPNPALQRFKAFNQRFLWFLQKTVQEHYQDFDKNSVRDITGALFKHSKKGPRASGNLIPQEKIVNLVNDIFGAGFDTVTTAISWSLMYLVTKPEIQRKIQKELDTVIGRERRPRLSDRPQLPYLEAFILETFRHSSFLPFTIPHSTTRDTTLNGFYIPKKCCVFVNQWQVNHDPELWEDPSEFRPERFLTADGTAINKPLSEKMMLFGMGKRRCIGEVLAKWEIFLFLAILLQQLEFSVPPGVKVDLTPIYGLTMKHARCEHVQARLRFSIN
Sequence of Lysosomal acid glucosylceramidase (Homo sapiens) (P04062 whole entry, looked up): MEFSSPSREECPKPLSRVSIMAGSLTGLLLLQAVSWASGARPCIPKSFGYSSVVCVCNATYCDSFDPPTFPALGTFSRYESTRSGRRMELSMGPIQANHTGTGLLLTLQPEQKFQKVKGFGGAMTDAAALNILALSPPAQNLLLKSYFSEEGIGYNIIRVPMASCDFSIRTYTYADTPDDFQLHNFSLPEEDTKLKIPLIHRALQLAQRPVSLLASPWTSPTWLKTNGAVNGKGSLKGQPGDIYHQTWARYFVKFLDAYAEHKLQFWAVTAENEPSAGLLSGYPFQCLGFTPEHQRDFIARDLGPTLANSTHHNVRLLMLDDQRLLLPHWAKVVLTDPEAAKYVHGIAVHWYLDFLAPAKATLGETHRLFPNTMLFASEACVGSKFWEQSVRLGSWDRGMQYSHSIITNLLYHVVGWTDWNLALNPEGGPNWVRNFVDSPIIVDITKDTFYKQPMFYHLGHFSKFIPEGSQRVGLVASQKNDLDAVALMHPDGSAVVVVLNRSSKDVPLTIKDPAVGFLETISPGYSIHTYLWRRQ

CC(C)(C)c1cc(O)ccc1O
inactive: Potency [1] > 11.4 µM | activity change, negative = inhibition [2] 7.46% [at 7.69 µM] | Potency [3] > 92 µM | Potency [4] > 92 µM | Potency [5] > 92 µM | Potency [6] > 92 µM | Potency [7] > 92 µM | activity change, negative = inhibition [8, 21] -2.58% [at 7.69 µM] | activity, negative = inhibition [9] -2.67% [at 7.69 µM] | Potency [10] > 46 µM | Potency [11] > 9.22 µM | outcome [12] | Potency [13] | activity change, negative = cytotoxicity ([14]; at 92.2 µM (top of the series)) -22.3% | Potency [15] | Potency [17] | Potency [18]
active: activity change, negative = cytotoxicity ([14]; activity change, negative = cytotoxicity: at 92.2 µM (top of the series)) -106% | Potency [16] 10 µM and 12.6 µM

NC(N)=NOCC[C@H](N)C(=O)O
inactive: outcome [2] | activity change, negative = inhibition ([8]; at 17.2 µM (top of the series)) -0.483% | activity change, negative = inhibition ([8]; at 38 µM (top of the series)) 17% | activity, negative = inhibition [9] 4.59% [at 17.2 µM] | Potency [10] > 46 µM and > 20.6 µM | Potency [11] > 46 µM and > 20.6 µM | outcome [12]

O=C1C=CC(=O)C=C1
active: Potency [19] 31.4 µM
inactive: outcome [2] | Potency [3] > 92 µM | Potency [4] > 92 µM | Potency [5] > 92 µM | Potency [6] > 92 µM | Potency [7] > 92 µM | activity change, negative = inhibition [8, 21] -3.4% | activity, negative = inhibition [9] -5.57% | outcome [12] | Potency [13] | Potency [15] | Potency [16] | Potency [17] | Potency [18]

Clc1ccc(N2C[C@H]3CC[C@@H](C2)N3)nn1
inactive: outcome [2] | activity change, negative = inhibition [8, 21] -11.9% | activity, negative = inhibition [9] 37.1% | Potency [10] > 46 µM | Potency [11] > 46 µM | outcome [12]

CNC(=O)OCC[N+](C)(C)C
inactive: outcome [2] | Potency [20] | activity change, negative = inhibition [8, 21] 3.8% | Potency [10] > 46 µM | Potency [11] > 46 µM | outcome [12]

CC(C)[C@@]1(NC(=O)[C@@H]2C[C@@H]3c4cccc5[nH]cc(c45)C[C@H]3N(C)C2)O[C@@]2(O)[C@@H]3CCCN3C(=O)[C@H](Cc3ccccc3)N2C1=O
inactive: outcome [2] | activity change, negative = inhibition [8, 21] -22.9% [at 17.2 µM] | activity, negative = inhibition [9] -26.4% [at 17.2 µM] | Potency [10] > 20.6 µM

Cc1[nH]c2ccc(O)cc2c1CCN
inactive: outcome [2] | activity change, negative = inhibition [8, 21] 10.3% | activity, negative = inhibition [9] 6.41% | Potency [10] > 46 µM | Potency [11] > 46 µM | outcome [12]

O=S1(=O)N(CCN2CC=C(c3c[nH]c4cc(F)ccc34)CC2)c2cccc3c2N1CCC3
inactive: outcome [2] | activity change, negative = inhibition [8, 21] -17.5% | activity, negative = inhibition [9] 22.3% | Potency [10] > 46 µM | Potency [11] > 46 µM | outcome [12]
